Experimental findings from PubChem BioAssay (NCATS) are described below.

The structures appear in SMILES notation. Records with an inconclusive call do not appear. Active and inactive are the calls of the source. Calls follow the shape of the dose curve; as a rule, active = well fitted cell-killing curve with a large enough effect; inconclusive = small, poorly fitted or top-dose-only effect, or effect the other way; inactive = no such curve, though single readings can be large or run the other way.
Potency is read from the fitted curve at half-maximal effect.

A short description of this experiment: Quantitative highthroughput screen to assess conditional lethalithy of SEM cells grown in Human Plasma-Like Medium with dialyzed fetal bovine serum (HPLM+ds) (AID 1963882). Also: nearly all actives have a fitted effect of over 35% in size. The note with it: SEM B-ALL cells in HPLM+ds, CellTiter-Glo viability, 48 h; series mostly up to 45.8 µM. In outline:
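Each medium arm—HPLM with 10% dialyzed FBS, or RPMI1640 with 5 mM glucose and 10% untreated or dialyzed FBS—was screened against an 11-point, 3-fold compound titration for 48 h at 37 °C, with CellTiter-Glo luminescence as endpoint.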
A general note: In ATP-based viability assays light output follows the ATP content of the culture.
`CC(C)[N+]1(C)[C@@H]2CC[C@H]1CC(OC(=O)C(CO)c1ccccc1)C2` (stereo partly drawn): the Potency was 9.35 µM (active).
Take `Nc1nc(F)nc2c1ncn2[C@@H]1O[C@H](COP(=O)(O)O)[C@@H](O)[C@H]1O`: the Potency is 1.48 µM (active).
`COc1cc(O)c2c(c1)C(=O)c1cc(C)cc(O)c1C2=O`: the Potency is 6.45 µM (active).
For `COc1ccc2c3n(c(=NC(=O)c4cccnc4)nc2c1OC)CCN3`, the Potency is 20.9 µM (active).
Take `CCOc1ccccc1N=Nc1c(C)[nH]n(-c2nc(-c3ccccc3)cs2)c1=O`: the Potency was 5.26 µM (active).
`Clc1ccc(C(Cn2ccnc2)OCc2ccc(Sc3ccccc3)cc2)c(Cl)c1` (stereo not drawn): the Potency entry was “inactive”.
As to `CNC(=O)c1c(F)cccc1Nc1nc(Nc2cc3c(cc2OC)CCN3C(=O)CN(C)C)nc2[nH]ccc12`, the Potency was 0.59 µM (active).
`CO[C@@H]1[C@@H](O)[C@H](O)[C@@H](n2c3c(Cl)cccc3c3c4c(c5c6cccc(Cl)c6[nH]c5c32)C(=O)NC4=O)O[C@@H]1CO`: the Potency was 0.59 µM (active).
With `Cc1cc(OCCCS(C)(=O)=O)cc(C)c1-c1cccc(COc2ccc3c(c2)OC[C@H]3CC(=O)O)c1`, the Potency result was “inactive”.
The entry for `COc1nccc(-c2c(-c3ccc(F)cc3)ncn2C2CCNCC2)n1` is “inactive”; for `CC(C)OC(=O)[C@H](C)N[P@](=O)(OC[C@H]1O[C@@H](n2ccc(=O)[nH]c2=O)[C@](C)(F)[C@H]1O)Oc1ccccc1` it is 4.69 µM (active).
The entry for `OC[C@H]1O[C@@H](Oc2cc(O)cc(C=Cc3ccc(O)cc3)c2)[C@H](O)[C@@H](O)[C@H]1O` is “inactive”.
As for `CC(C)NC[C@@H](C(=O)N1CCN(c2ncnc3c2[C@H](C)C[C@H]3O)CC1)c1ccc(Cl)cc1`, the Potency was 0.296 µM (active).
The value for `CC(C)N(CC[C@H](c1ccccc1)c1cc(CO)ccc1O)C(C)C` was “inactive”.
The entry for `CO[C@H]1O[C@@H]2O[C@@]3(C)CC[C@@H]4[C@@H](C)CC[C@@H]([C@H]1C)[C@@]24OO3` is “inactive”.
As to `CCOC1OC(=O)C[C@H]1NC(=O)[C@@H]1CCCN1C(=O)[C@@H](NC(=O)c1ccc(N)c(Cl)c1)C(C)(C)C` (stereo partly drawn), the Potency result is “inactive”.
Take `Cc1[nH]c(C=C2C(=O)Nc3ccc(S(=O)(=O)N(C)c4cccc(Cl)c4)cc32)c(C)c1C(=O)N1CCN(C)CC1`: the Potency is 13.2 µM (active).
In the case of `CCNC(=O)CCCC=CC[C@@H]1[C@H](C=CC(O)CCc2ccccc2)[C@@H](O)C[C@@H]1O` (stereo partly drawn), the Potency result was “inactive”.
